The target in assay [1] is ATP-dependent DNA helicase Q1 (Homo sapiens) (UniProt P46063). Nature of the assay: qHTS Validation Assay for Inhibitors of RecQ-Like Dna Helicase 1 (RECQ1) (AID 2353). Also: potency is read from the fitted curve at half-maximal effect. The method in brief: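 50 nM RECQ1T1 preincubated 15 min with compound in Tris pH 8.0 buffer with MgCl2, DTT, Tween-20 and 2.5 ug/ml poly(dI-dC); started with 200 nM TAMRA/BHQ-2 forked duplex and 2 mM ATP. Unwinding read as fluorescence (525/598 nm), two reads 2 h apart.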
Chain of ATP-dependent DNA helicase Q1 (Homo sapiens) (P46063 whole entry, looked up): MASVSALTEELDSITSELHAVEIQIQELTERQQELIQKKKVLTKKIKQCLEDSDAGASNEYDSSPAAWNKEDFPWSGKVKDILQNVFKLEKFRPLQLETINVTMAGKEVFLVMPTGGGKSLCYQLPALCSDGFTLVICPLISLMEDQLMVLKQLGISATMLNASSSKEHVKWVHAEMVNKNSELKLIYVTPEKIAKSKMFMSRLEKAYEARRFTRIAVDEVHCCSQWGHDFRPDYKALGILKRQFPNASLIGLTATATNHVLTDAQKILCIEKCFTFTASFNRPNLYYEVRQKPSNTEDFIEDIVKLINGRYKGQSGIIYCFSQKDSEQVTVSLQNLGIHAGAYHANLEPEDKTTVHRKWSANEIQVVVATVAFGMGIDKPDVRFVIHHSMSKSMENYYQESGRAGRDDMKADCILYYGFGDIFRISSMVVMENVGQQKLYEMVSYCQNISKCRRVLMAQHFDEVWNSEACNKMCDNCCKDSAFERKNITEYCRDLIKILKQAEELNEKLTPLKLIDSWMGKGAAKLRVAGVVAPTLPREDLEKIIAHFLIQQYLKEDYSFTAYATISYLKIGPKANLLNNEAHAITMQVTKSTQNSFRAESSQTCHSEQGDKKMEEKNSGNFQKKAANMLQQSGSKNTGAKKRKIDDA

The target of assay [2] is RecQ-like DNA helicase BLM (Homo sapiens) (UniProt P54132). Nature of the assay: qHTS Validation Assay for Inhibitors of Bloom's syndrome helicase (BLM) (AID 2364). Also: potency is read from the fitted curve at half-maximal effect. The method in brief: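 BLM 50 nM in 25 mM Tris-HCl pH 8.0, 5 mM NaCl, 2 mM MgCl2, 1 mM DTT, 0.01% Tween-20, 2.5 ug/ml poly(dI-dC); 15 min cpd preinc, RT. Start: 200 nM forked DNA + 2 mM ATP (final). TAMRA read, 2 reads 2 h apart.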
Chain of RecQ-like DNA helicase BLM (Homo sapiens) (P54132 whole entry, looked up): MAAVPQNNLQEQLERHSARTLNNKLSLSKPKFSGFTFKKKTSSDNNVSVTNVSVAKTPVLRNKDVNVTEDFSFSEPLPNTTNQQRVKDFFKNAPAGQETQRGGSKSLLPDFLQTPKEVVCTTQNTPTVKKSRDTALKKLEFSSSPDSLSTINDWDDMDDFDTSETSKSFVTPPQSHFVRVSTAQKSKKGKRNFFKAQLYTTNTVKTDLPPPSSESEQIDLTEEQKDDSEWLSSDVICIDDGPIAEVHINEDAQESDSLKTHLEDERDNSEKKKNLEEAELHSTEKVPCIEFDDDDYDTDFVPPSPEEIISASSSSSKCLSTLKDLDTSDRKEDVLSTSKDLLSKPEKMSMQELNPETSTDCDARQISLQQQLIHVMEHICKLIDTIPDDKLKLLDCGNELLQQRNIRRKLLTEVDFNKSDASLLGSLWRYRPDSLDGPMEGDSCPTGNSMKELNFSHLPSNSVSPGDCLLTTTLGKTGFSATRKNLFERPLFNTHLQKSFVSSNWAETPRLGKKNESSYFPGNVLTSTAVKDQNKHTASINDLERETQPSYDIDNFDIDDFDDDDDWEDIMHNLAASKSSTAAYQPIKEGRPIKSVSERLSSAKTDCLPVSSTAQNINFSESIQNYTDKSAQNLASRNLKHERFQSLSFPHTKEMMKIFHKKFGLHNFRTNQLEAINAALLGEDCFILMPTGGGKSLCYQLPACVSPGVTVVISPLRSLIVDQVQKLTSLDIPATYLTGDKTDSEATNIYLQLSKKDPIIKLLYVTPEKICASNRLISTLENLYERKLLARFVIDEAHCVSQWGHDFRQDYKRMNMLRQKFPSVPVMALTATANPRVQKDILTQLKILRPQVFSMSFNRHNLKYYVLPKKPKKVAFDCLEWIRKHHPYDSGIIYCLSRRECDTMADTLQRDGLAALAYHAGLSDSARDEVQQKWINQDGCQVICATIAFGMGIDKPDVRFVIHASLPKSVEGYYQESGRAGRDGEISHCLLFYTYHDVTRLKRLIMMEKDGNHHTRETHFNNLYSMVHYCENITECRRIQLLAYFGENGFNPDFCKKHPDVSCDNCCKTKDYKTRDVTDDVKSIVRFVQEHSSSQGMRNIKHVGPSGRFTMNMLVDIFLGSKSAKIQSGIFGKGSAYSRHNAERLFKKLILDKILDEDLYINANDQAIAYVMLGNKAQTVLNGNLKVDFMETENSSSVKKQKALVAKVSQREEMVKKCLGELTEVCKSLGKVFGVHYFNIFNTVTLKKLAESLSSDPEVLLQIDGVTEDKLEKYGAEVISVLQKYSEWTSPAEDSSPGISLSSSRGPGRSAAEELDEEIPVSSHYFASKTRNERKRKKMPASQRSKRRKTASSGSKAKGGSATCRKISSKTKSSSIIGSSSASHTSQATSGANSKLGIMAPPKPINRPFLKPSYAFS
A general note: qHTS replaces the single test concentration by a dilution series.

A short description of assay [3]: Cytometric Cell-Based qHTS for Inhibitors of the mTORC1 Signaling Pathway in MEF (Tsc2-/-, p53-/-) Cells (AID 2660).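 Also: percent of cells above a phospho-rpS6 to PI ratio cutoff in each well; series mostly up to about 38 µM.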 The method in brief:
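Tsc2-/-, p53-/- MEFs (empty vector) exposed to compound 24 h at 37 C, fixed, stained with Alexa-488 anti-phospho-rpS6 Ser235/236 and propidium iodide. Acumen laser scanning; phospho-S6/PI ratio thresholded against 7.5 nM rapamycin, reported as % positive cells.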

Assay [4] can be described thus: High Content Imaging Cell-Based qHTS for Inhibitors of the mTORC1 Signaling Pathway in MEF (Tsc2-/-, p53-/-) Cells (AID 2666).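 Also: percent of cells scored positive for phospho-rpS6 Ser235/236 immunostaining by imaging.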 The method in brief:
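Read-out: % positive cells per well, with thresholds from highest- and lowest-signal wells, based on phospho-rpS6 (Ser235/236) intensity normalized to Hoechst nuclear stain. Cells: Tsc2-/-, p53-/- MEFs carrying empty vector; compound 24 hrs, 37 degree Celsius.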

Assay [5] is described as follows: High Content Imaging Cell-Based qHTS for Inhibitors of the mTORC1 Signaling Pathway in MEF Cells (AID 2667). Also: potency is read from the fitted curve at half-maximal effect. The method in brief:
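MEF (Tsc2-/-, p53-/-, WT Tsc2 re-expressed); cpd 24 h, 37 °C; PFA fix; Alexa-488 anti-p-rpS6 Ser235/236, PI, Hoechst; IN Cell imaging; Hoechst/Alexa-488 intensity ratio; % active cells, thresholds set from rapamycin and DMSO wells.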

Assay [6] can be described thus: Cytometry Cell-Based qHTS for Inhibitors of the mTORC1 Signaling Pathway in MEF cells (AID 2668). Also: potency is read from the fitted curve at half-maximal effect. The method in brief: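 Phospho-rpS6 (Ser235/236) immunofluorescence over PI signal, scored as % positive cells using thresholds from 7.5 nM rapamycin and DMSO wells, after 24 h compound exposure of WT-Tsc2-rescued Tsc2-/-, p53-/- MEFs. PI cell count recorded for viability.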

Assay [7] is described as follows: Validation screen for small molecules that induce DNA re-replication in MCF 10A normal breast cells (AID 463097). Also: nearly all actives have a fitted effect of over 60% in size. In outline:
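Read-out is Hoechst total nuclear intensity by fluorescence scanning imager, flagging increased high-DNA-content nuclei. Compounds were incubated with MCF 10A cells for 48 hr (37 C, 5% CO2) before 40 min staining.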

Assay [8] deals with Ubiquitin carboxyl-terminal hydrolase 2 (Homo sapiens) (UniProt O75604). Nature of the assay: qHTS Validation Assay for Inhibitors of Ubiquitin-specific Protease USP2a Using CHOP2 as the Reporter (AID 463106). The method in brief:
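USP2 core (10nM final) was preincubated with compound for 30min at RT in 20mM Tris-HCl pH 8.0, 2mM CaCl2, 2mM beta-mercaptoethanol, 0.05% CHAPS. Ub-CHOP2 and reporter substrate (25nM each) were added, and fluorescence (Ex 485/Em 531nm) was read after 60min.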

Assay [9] concerns the target Tumor susceptibility gene 101 protein (Homo sapiens) (UniProt Q99816). Description: qHTS Validation Assay for Iinhibitors of HIV-1 Budding by Blocking the Interaction of PTAP/TSG101 (AID 485342; calls by dose curve). In outline: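 Fluorescence polarization of 50 nM FITC-PTAP peptide bound to 10 uM Tsg101 binding domain was read after 20 min room-temperature incubation with compounds, in 10 mM HEPES pH 7.5, 0.15 M NaCl, 0.01% Tween 20.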

In assay [10] the target is DNA polymerase III PolC-type (Bacillus subtilis (strain 168)) (UniProt P13267). Nature of the assay: qHTS Validation Assay for the Inhibitors of DNA Replication in Gram-Positive Bacteria (AID 485295). Also: potency is read from the fitted curve at half-maximal effect. The method in brief:
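Double-stranded DNA product detected by PicoGreen fluorescence after EDTA quench. Compound incubated with B. subtilis holoenzyme (PolC, beta subunit, SSB, primase) before substrate addition; primed replication of M13Gori with dNTPs and NTPs at room temperature; DMSO defines 0% inhibition.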

Results filed as inconclusive are left out. Active and inactive are the calls of the source. Unless noted, calls follow the shape of the dose curve; as a rule, active = well fitted curve in the direction sought with a large enough effect; inconclusive = small, poorly fitted or top-dose-only effect, or another doubt; inactive = no such curve, though single readings can be large; an effect the other way counts as inactive or inconclusive.

Chain of Tumor susceptibility gene 101 protein (Homo sapiens) (Q99816 whole entry, looked up, the tested form may be a part): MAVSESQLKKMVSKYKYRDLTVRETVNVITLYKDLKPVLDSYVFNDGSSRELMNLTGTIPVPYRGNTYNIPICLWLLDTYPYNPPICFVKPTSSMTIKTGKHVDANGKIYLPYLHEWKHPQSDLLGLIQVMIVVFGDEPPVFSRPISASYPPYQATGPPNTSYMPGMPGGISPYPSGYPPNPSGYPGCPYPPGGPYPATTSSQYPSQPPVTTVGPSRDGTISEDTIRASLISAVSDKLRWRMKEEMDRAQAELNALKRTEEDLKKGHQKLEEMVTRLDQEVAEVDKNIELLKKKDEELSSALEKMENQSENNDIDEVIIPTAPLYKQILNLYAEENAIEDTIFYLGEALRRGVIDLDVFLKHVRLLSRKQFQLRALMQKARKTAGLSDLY
Chain of DNA polymerase III PolC-type (Bacillus subtilis (strain 168)) (P13267 whole entry, looked up): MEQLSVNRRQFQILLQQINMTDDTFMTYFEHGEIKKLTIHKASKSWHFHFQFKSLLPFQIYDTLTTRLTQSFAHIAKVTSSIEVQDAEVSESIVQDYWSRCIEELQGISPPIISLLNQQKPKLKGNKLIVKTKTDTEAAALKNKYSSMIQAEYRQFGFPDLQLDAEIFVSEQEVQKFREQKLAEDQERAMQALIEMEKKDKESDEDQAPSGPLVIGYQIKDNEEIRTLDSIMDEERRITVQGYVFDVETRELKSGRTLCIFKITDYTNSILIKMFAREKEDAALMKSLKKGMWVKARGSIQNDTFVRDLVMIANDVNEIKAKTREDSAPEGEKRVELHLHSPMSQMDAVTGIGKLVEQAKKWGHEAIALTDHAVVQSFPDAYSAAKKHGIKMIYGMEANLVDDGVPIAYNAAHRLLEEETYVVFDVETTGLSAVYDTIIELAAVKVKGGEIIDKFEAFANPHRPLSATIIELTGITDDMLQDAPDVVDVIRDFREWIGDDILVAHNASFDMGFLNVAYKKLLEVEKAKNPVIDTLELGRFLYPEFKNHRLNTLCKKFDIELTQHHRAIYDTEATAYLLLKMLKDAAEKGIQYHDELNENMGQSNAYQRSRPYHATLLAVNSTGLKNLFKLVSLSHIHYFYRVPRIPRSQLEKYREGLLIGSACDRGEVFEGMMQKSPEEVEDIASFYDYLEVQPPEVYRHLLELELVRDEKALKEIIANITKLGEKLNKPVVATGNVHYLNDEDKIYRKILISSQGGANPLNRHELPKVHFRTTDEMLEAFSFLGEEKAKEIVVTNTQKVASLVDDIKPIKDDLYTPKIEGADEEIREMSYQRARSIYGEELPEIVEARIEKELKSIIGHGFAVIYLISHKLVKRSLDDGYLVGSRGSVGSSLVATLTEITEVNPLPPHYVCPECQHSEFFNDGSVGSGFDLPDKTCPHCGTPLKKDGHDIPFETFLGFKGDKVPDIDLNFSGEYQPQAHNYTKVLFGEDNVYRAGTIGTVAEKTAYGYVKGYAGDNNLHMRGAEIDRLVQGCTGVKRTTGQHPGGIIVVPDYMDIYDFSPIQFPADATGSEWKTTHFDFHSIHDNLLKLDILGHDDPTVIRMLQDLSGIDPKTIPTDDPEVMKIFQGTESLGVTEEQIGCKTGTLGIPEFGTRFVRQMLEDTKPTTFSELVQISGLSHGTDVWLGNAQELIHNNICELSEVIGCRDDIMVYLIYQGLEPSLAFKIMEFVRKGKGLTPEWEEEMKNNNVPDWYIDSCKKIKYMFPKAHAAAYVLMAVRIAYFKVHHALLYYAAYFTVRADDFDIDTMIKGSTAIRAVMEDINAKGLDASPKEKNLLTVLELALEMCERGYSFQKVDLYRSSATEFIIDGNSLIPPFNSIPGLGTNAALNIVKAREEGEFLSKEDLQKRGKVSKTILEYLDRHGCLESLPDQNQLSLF
Chain of Ubiquitin carboxyl-terminal hydrolase 2 (Homo sapiens) (O75604 whole entry, looked up): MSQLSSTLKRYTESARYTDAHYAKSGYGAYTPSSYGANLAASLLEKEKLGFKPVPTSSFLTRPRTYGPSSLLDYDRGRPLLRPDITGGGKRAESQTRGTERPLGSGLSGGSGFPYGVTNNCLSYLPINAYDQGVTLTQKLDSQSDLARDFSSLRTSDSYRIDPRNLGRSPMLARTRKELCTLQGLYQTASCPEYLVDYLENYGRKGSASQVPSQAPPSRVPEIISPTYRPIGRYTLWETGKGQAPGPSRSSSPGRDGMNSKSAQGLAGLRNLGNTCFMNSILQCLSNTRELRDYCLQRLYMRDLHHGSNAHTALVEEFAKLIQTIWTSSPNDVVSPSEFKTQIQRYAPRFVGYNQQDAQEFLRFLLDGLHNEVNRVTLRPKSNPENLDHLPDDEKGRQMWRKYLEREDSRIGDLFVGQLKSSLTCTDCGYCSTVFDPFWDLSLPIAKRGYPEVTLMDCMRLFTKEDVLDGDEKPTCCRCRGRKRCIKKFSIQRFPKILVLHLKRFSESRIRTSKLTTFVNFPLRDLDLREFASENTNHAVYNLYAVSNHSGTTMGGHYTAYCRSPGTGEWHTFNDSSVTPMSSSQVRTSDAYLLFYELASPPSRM

For the compound `CN1CCC(=C2c3ccccc3CC(=O)c3sccc32)CC1`, the Potency entry in assay [1], in assay [2], in assay [4], in assay [5], in assay [6] and in assay [7] was “inactive” throughout. For the same compound, the Potency result in assay [8] is “inactive”. For the same compound, the compound was called inactive in assay [3] and in [9].

Regarding `NS(=O)(=O)c1cc2c(cc1Cl)NCNS2(=O)=O`, the Potency entry in assay [1], in assay [2], in assay [4], in assay [5], in assay [6] and in assay [7] was “inactive” throughout. Moreover, the Potency result in [8] is “inactive”. Besides, the compound was called inactive in assay [3] and in assay [9].

In the case of `CN1CCC(=C2c3ccccc3C=Cc3ccccc32)CC1`, the Potency result in assay [1], in assay [2], in [4], in [5], in [7] and in assay [8] was “inactive” each time. For the same compound, in assay [10], the Potency entry is “inactive”. For the same compound, the result in assay [3] and in assay [9] was inactive.

Turning to `CCC1(c2ccccc2)C(=O)NCNC1=O`, the Potency entry in assay [1], in [2], in assay [4], in assay [5], in [6] and in assay [7] was “inactive” in each case. Further, the Potency entry in assay [8] and in assay [10] was “inactive” in each case. Also, the call in assay [3] and in assay [9] was inactive.

Take `CC(CCc1ccc(O)cc1)NCCc1ccc(O)c(O)c1` (stereo unspecified): the Potency result in assay [1], in assay [2], in assay [4], in assay [5], in assay [6] and in [8] was “inactive” throughout. Besides, the Potency entry in assay [10] was “inactive”. Moreover, the compound was called inactive in assay [3] and in assay [9].

In the case of `Cn1c(=O)c2[nH]cnc2n(C)c1=O`, the Potency entry in [1], in [2], in assay [4], in assay [5], in assay [6] and in [7] was “inactive” throughout. Moreover, the Potency result in assay [8] and in [10] was “inactive” in each case. Also, the outcome in assay [3] and in [9] was inactive.

With `O=C(CCCN1CCC(O)(c2ccc(Cl)cc2)CC1)c1ccc(F)cc1`, the Potency result in [1], in [2], in [4], in assay [7] and in [8] was “inactive” in each case. In addition, the compound was called inactive in [3] and in [9]. In assay [5], the Potency is 23.3 µM (active).

For `CCOC(=O)C(C)(C)Oc1ccc(Cl)cc1`, the Potency result in assay [1], in assay [2], in [4], in assay [5], in assay [6] and in assay [7] was “inactive” in each case. Also, in [8], the Potency entry is “inactive”. Besides, the compound was classed as inactive in assay [3] and in [9].

With `CCCNCC(O)COc1ccccc1C(=O)CCc1ccccc1` (stereo unspecified), the Potency result in assay [1], in [2], in assay [4], in [7] and in assay [8] was “inactive” throughout. The outcome in [3] and in assay [9] was inactive. In addition, in assay [5], the Potency was 16.5 µM (active).

For the compound `CN(C)CCC=C1c2ccccc2C=Cc2ccccc21`, the Potency entry in assay [1], in assay [2], in [4], in assay [7], in [8] and in assay [10] was “inactive” each time. The outcome in [3] and in assay [9] was inactive.

For `COc1ccc(CCN(C)CCCC(C#N)(c2ccc(OC)c(OC)c2)C(C)C)cc1OC` (stereo unspecified), the Potency entry in assay [1], in assay [4], in [6], in assay [7] and in assay [10] was “inactive” in each case. The call in assay [2], in assay [3] and in assay [9] was inactive.

As for `COc1cc2c(c(OC)c1OC)-c1ccc(OC)c(=O)cc1[C@@H](NC(C)=O)CC2`, the Potency entry in assay [1], in assay [2], in assay [4], in assay [5], in assay [6] and in assay [8] was “inactive” in each case. Moreover, the compound was called inactive in assay [3] and in assay [9].

Regarding `CC(COc1ccccc1)N(CCCl)Cc1ccccc1` (stereo unspecified), the Potency result in assay [1], in assay [2], in assay [4], in [5], in assay [6] and in assay [7] was “inactive” each time. Further, the Potency result in assay [8] was “inactive”. For the same compound, the call in [3] and in [9] was inactive.

With `Cn1cnc2c1c(=O)[nH]c(=O)n2C`, the Potency result in assay [1], in assay [2], in assay [4], in [5], in assay [6] and in [7] was “inactive” throughout. Moreover, the Potency result in assay [8] and in [10] was “inactive” throughout. The result in [3] and in assay [9] was inactive.

With `COc1ccc2c(c1)c(CC(=O)O)c(C)n2C(=O)c1ccc(Cl)cc1`, the Potency result in assay [1], in [2], in assay [4], in [5], in [7] and in [8] was “inactive” throughout. For the same compound, the Potency entry in assay [10] is “inactive”. The outcome in [3] and in assay [9] was inactive.

In the case of `CCOC(=O)Nc1ccc(NCc2ccc(F)cc2)nc1N`, the Potency entry in [1], in assay [4], in assay [5], in [6] and in assay [8] was “inactive” each time. Further, the Potency in assay [2] is 28.2 µM (active). In assay [3], the call was inactive.

Take `CC(C)NCC(O)c1ccc(O)c(O)c1` (stereo unspecified): the Potency result in assay [1], in [2], in [4], in assay [7], in assay [8] and in assay [10] was “inactive” each time. The result in [3] and in assay [9] was inactive. Further, the Potency in assay [6] is 13.1 µM (active).

As for `O=c1[nH]cc(F)c(=O)[nH]1`, the Potency result in assay [1], in assay [2], in [4], in assay [5], in assay [7] and in assay [8] was “inactive” throughout. The Potency entry in assay [10] was “inactive”. Besides, the result in [3] and in assay [9] was inactive.

`Cn1c(=O)c2c(ncn2C)n(C)c1=O`: the Potency entry in assay [1], in assay [2], in assay [4], in assay [5], in assay [6] and in [7] was “inactive” in each case. Moreover, the Potency result in assay [8] and in assay [10] was “inactive” each time. The call in [3] and in assay [9] was inactive.

`O=C1c2c(O)ccc(O)c2C(=O)c2c(NCCNCCO)ccc(NCCNCCO)c21`: the Potency in assay [1] was 3.16 µM (active); in assay [2], 20 µM (active); in [10], 1.5 µM (active). Also, the result in assay [3] and in assay [9] was inactive. For the same compound, the Potency result in [4], in assay [5] and in assay [7] was “inactive” in each case.

As to `CCC1(C)CC(=O)NC1=O` (stereo unspecified), the Potency entry in assay [1], in assay [2], in assay [4], in [5], in [6] and in [7] was “inactive” each time. Moreover, the Potency entry in assay [8] and in assay [10] was “inactive” throughout. In addition, the result in assay [3] and in assay [9] was inactive.
